Assay outcomes as filed in PubChem BioAssay.
The list is not random: actives were taken first. Their share in the collection is about 1%.
GPT2 inh: GPT2 alanine aminotransferase inhibition; Recombinant GPT2, coupled pyruvate oxidase/HRP Amplex Red fluorescence; Potency, µM (doses to about 57.7 µM), inactives show at the highest dose activity change, negative = inhibition, actives largely listed as inhibitors; actives 0.25% (n = 100,000); also: potency is read from the fitted curve at half-maximal effect; nearly all actives have a fitted effect of over 60% in size
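GPT2 10ng/uL, a-KG 250uM, L-Ala 2mM, HEPES pH7.5 + 0.0001% Tween; 30 min RT. Then Amplex mix (PO/HRP/ThPP), 30 min RT dark, fluorescence. AOA 50uM used as positive control.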
IP6K1 inh: IP6K1 kinase inhibition. IP6K1 kinase, ADP-Glo luminescence, 2 h; hits give low values. actives 0.81% (n = 140,000). activity change, % (series mostly up to about 58 µM); in the data active = activity change below about -25%
Target sequence (Q92551 whole entry, looked up): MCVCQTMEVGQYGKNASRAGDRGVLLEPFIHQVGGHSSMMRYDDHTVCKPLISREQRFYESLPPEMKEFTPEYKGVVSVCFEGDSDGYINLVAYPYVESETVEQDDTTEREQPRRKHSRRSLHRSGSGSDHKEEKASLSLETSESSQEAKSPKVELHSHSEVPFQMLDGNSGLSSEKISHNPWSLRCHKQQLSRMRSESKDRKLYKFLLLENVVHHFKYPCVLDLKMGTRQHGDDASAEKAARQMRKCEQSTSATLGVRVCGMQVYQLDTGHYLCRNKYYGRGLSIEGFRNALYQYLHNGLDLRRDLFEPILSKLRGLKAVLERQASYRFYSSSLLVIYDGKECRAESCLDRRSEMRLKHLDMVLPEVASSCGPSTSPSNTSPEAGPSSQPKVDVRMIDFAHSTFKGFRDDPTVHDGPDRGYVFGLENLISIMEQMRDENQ
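ADP-Glo luminescence measures ADP made by human IP6K1 during a 2 h RT reaction with ATP/IP6 (mix at 1.3 mM/130 uM); top library doses 57.5 and 19.1 uM final.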
SNCA expr inh: reduces expression of the alpha-synuclein gene; actives 0.17% (n = 140,000); Potency, µM (series often up to 57.2 µM), for the others: at the highest dose activity change, negative = inhibition, usual class: inhibitors; HEK-293 SNCA-luciferase knock-in, luminescence, 24 h;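 also: potency is read from the fitted curve at half-maximal effect; plate controls were DMSO cells for no effect and cell-free wells for full effect; nearly all actives have a fitted effect of over 45% in size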
HEK293 viab: counter-screen for SNCA expression inhibitors: cell viability; HEK-293-SNCA-luc viability, GF-AFC fluorescence, 24 h; Potency, µM (highest dose often 57.1 µM), without a hit: at the top dose activity change, negative = cytotoxicity, usual class: cytotoxic; actives 0.12% (n = 150,000);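 also: potency is read from the fitted curve at half-maximal effect; 0% = DMSO-treated cells and -100% = medium-only wells without cells; nearly all actives have a fitted effect of over 30% in size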
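Cytotoxicity counterscreen: after 24 h compound treatment of genome-edited SNCA-luciferase HEK-293 cells, live-cell protease substrate GF-AFC read by fluorescence after 30 min; activity scaled between DMSO (0%) and medium-only (-100%), curves Hill-fitted.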
IP6K1 inh cnf: human IP6K1 inhibition, confirmatory; actives 13% (n = 1,200); AID 1645852; Potency, µM (series often up to 49 µM), for the others: at the top dose activity change, negative = inhibition, most hits filed as inhibitors; shares compounds with IP6K1 inh; recombinant IP6K1 kinase, ADP-Glo luminescence, 2 h; also: potency is read from the fitted curve at half-maximal effect; nearly all actives have a fitted effect of over 65% in size
The depositor's hits bear a star; i = inactive; ? = inconclusive; nt = no result shown; [ ] = another dose, or the depositor's remark. Unless noted, calls follow the shape of the dose curve; as a rule, active = well fitted curve in the direction sought with a large enough effect; inconclusive = small, poorly fitted or top-dose-only effect, or another doubt; inactive = no such curve, though single readings can be large; an effect the other way counts as inactive or inconclusive. Unless noted, % is scaled to controls: 0 for no effect and ±100 for the full control effect.

SMILES	GPT2 inh	IP6K1 inh	SNCA expr inh	HEK293 viab	IP6K1 inh cnf
Cc1cc(SCc2sc(-c3ccc(C(F)(F)F)cc3)nc2C)ccc1OCC(=O)O	-4%	-29*	34%	4%	10µM*
CCC1CN(C(=O)Nc2ccc(C)c(F)c2)c2ccccc2S1 (centres undefined)	nt	-27*	-20%	10%	-9%
CN(Cc1ccc2nsnc2c1)Cc1cc2n(n1)CCCNC2	i	-25*	4%	0%	-7%
COc1cccc(Cn2c(C)c(CNCc3ccccc3Cl)c(C(=O)O)c2C)c1	nt	-27*	-20%	-2%	1%
CCOC(=O)C(Cc1cccc(N2CCN(C(=O)c3c(Cl)cccc3Cl)CC2)c1F)OC (centres undefined)	nt	11	nt	nt	nt
COC(=O)c1cccc(NC2=NS(=O)(=O)c3ccccc32)c1	nt	-40*	8%	-15%	?
Cc1ccccc1CN1Cc2nc(NCc3cccc(F)c3)ccc2OCC1=O	-30%[88.5 µM]	-7	-7%[87.6 µM]	-16%[87.6 µM]	nt
CNC(=O)c1cccc(-c2cnc3[nH]cc(CC(=O)Nc4cccc(F)c4)c3c2)c1	4%[88.5 µM]	-8	-22%[87.6 µM]	-20%[87.6 µM]	nt
COc1ccc(NC(=O)C(=O)NCC2(c3ccccc3)CCCC2)c(OC)c1	nt	-27*	0%	4%	-2%
COc1ccc(-c2nc(C3CC3)nc3c2CN(C(=O)c2ccc(C(F)(F)F)cc2)CC3)cc1	i	-11	?	10µM*	nt
O=C(Nc1cccc(C(F)(F)F)c1)c1nc2c(o1)CCN(Cc1ccc(F)cc1)CC2	-39%[88.5 µM]	3	-18%[87.6 µM]	-24%[87.6 µM]	nt
CCOC(=O)c1cccc(NS(=O)(=O)c2ccc(-c3coc(C)n3)cc2)c1	nt	11	-8%	-3%	nt
O=S(=O)(c1ccccc1)c1nc(-c2cccs2)oc1N1CCCCC1	nt	-36*	-13%	3%	-16%
O=C(NC1CCN(Cc2ccc(-c3ccsc3)cc2)C1)c1cccc(Cl)c1 (centres undefined)	i	4	27%	-1%	nt
CC(C)(C)C(=O)NCCNC(=O)c1ccc(-c2cccc(C(F)(F)F)c2)cc1	nt	5	nt	nt	nt
Cn1nnnc1Sc1ncnc2scc(Br)c12	nt	nt	nt	nt	-15%
CCn1c(=O)c2cc(C(=O)N(CC(C)C)CC(C)C)sc2c2ccccc21	nt	-26*	-4%	16%	-8%
COc1ccccc1-c1cccc(CN2CCC(NC(=O)Nc3ccccc3F)CC2)c1	i	10	-23%	-1%	nt
Cn1nc(-c2ccccc2F)c2cc(C(=O)NCc3ccc(Cl)cc3)sc21	nt	-39*	?	?	?
Cc1ccc(NC(=O)CCc2nc3cccnc3n2-c2ccccc2)cc1Cl	nt	22	5%	-11%	nt
Cc1ccc(-n2ncc3c(N4CCCCCC4)ncnc32)cc1Cl	nt	10	9%	2%	nt
CCOc1ccc2oc(=O)cc(CN3CCN(C(=O)c4cccc(Cl)c4)CC3)c2c1	nt	-29*	?	-8%	19%
Cc1ccc(C(=O)Oc2c(S(=O)(=O)c3ccccc3)c(C)nn2-c2ccccc2)cc1	nt	-22	9%	0%	nt
COc1ccc(NC(=O)N2CCC3(CC2)CN(c2ccccc2)C3=O)cc1OC	?	-3	-2%	-5%	nt
COc1ccccc1CNC(=O)c1cc2c(s1)-c1ccccc1OC2	nt	13	132%	5%	nt
SMILES	GPT2 inh	IP6K1 inh	SNCA expr inh	HEK293 viab	IP6K1 inh cnf
O=C(O)CCc1nc2ccccc2[nH]1	i	-17	21%[25.6 µM]	?	nt
COc1ccc2c(c1)C(CN1CCN(c3ccc4oc(C(=O)O)cc4c3Cl)CC1)=CC(C)(C)CO2	nt	-74*	nt	nt	-12%
N=c1c2c(-c3ccccc3)cn(Cc3ccccc3)c2ncn1CCCO	nt	nt	nt	nt	-1%
O=C(Cc1ccccc1)NC1CCN(c2ccc3nnc(C4CC4)n3n2)CC1	nt	-2	nt	nt	nt
COc1ccc(Nc2cc3c(cn2)NCCN(Cc2ccccc2)C3)cn1	?	-25*	?	-3%[87.6 µM]	-18%
COc1ccc(-c2nc3c(c(SCc4cc(C)ccc4C)n2)Cc2c(CO)cnc(C)c2O3)cc1	nt	-1	-1%	8%	nt
O=C(c1ccncc1)N1CC2CCC(C1)N2Cc1ccc(-c2ccccc2)cc1	3%	-9	?	-12%	nt
Cc1cc(-c2nc3ncccc3[nH]2)c(C)[nH]1	-4%[88.5 µM]	8	151%[87.6 µM]	-3%[87.6 µM]	nt
